Screening results: PubChem, National Center for Advancing Translational Sciences (NCATS)
Pf growth 48h = P. falciparum growth inhibition at 48 hours (one generation) | P. falciparum luciferase growth in erythrocytes, 48 h | AID 504832 | Potency, µM (titrated, usually from 28.7 µM), inactives show at the top dose activity change, negative = inhibition, hits mostly inhibitors | actives 5.9% (n = 310,000); active = well fitted inhibition curve with a large enough effect; inconclusive = small, poorly fitted or top-dose-only effect, or another doubt; inactive = no such curve, though single readings can be large or run the other way; note: potency is the fitted concentration of half-maximal effect; % is set by controls: 0 for no effect and ±100 for the full control effect
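Luminescence readout; reporter = integrated firefly luciferase in P. falciparum. RBC culture at 2% hematocrit, 0.1% parasitemia final, 37 C/5% CO2; decreased signal taken as growth inhibition.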
SARS PLpro yeast = blocks SARS-CoV papain-like protease in a yeast assay | S. cerevisiae expressing SARS-CoV PLpro, growth rescue | Potency, µM (doses to about 32.9 µM), inactives show at the top dose activity, positive = growth rescue, most hits filed as activators | actives 0.19% (n = 330,000) | AID 485353; note: potency is the fitted concentration of half-maximal effect; 0% is about no effect; nearly all actives have a fitted effect of over 55% in size
Pf growth 96h = P. falciparum growth inhibition at 96 hour, primary screen for plastid delayed-death inhibitors; Potency, µM (series often up to 28.7 µM), without a hit: at the top dose activity change, negative = inhibition, usual class: inhibitors; AID 504834; actives 6.9% (n = 320,000); P. falciparum luciferase reporter growth, 96 h; active = well fitted inhibition curve with a large enough effect; inconclusive = small, poorly fitted or top-dose-only effect, or another doubt; inactive = no such curve, though single readings can be large or run the other way; note: potency is the fitted concentration of half-maximal effect; % is set by controls: 0 for no effect and ±100 for the full control effect
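Two-generation exposure (96 h) targets delayed-death phenotype. Reporter parasites carrying integrated firefly luciferase, in red cells at 2% hematocrit and 0.05% parasitemia final, kept at 37 C, 5% CO2; luminescence loss indicates inhibition.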
Cycloheximide cs = affects cycloheximide protein synthesis inhibition readout, counter-screen. cell reporter, cycloheximide protein synthesis inhibition counterscreen. max response, %. actives 12% (n = 300,000); in the data active = max response mostly above about 13%, no sharp cut-off; inactive = mostly below about 14%; note: read at 38.3 µM for the half of the compounds with a filed dose; 0% is about no effect
Shiga toxin inh = Shiga toxin inhibition | Vero cells, Shiga toxin protein synthesis inhibition reporter | inhibition, % at 38.7 µM | actives 9.2% (n = 290,000) | AID 2315; in the data active = inhibition mostly above about 28%, no sharp cut-off; inactive = mostly below about 43%; note: 0% is about no effect
NS1 function inh = influenza NS1 inhibition | Potency, µM (titrated, usually from 46.1 µM), inactives show top-dose activity, positive = more growth | actives 0.4% (n = 270,000); note: potency is the fitted concentration of half-maximal effect; actives are rising curves; nearly all actives have a fitted effect of over 50% in size
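In this qHTS, NS1 from influenza A is expressed in budding yeast, where it slows growth. Cells are switched from glucose to 2% galactose medium (pH 6.0, -URA), treated with compound, and growth recovery is read at OD600.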
* marks the source's active call; other numbers are inactive results; i = inactive; ? = inconclusive; . = not tested or not shown. This is a sample that favours compounds with a hit; in the whole collection about 21% have one here. Unless noted, calls come from the whole dose curve.

SMILES	Pf growth 48h	SARS PLpro yeast	Pf growth 96h	Cycloheximide cs	Shiga toxin inh	NS1 function inh
O=C(CSc1nnc(CNC(=O)c2ccc(F)cc2)o1)NCc1ccc2c(c1)OCO2	9%	4%	0%	6	-15	6%
O=C1OC(c2ccc(Br)cc2)=N/C1=C\N1CCCCC1	106%	-3%	?	23*	66*	-10%
COC(=O)c1c(NC(=O)/C=C/C(=O)O)sc(C)c1-c1ccc(C)c(C)c1	?	-8%	?	-1	18	-34%
Cc1c(NC(=O)COC(=O)CCc2c[nH]c3ccccc23)c(=O)n(-c2ccccc2)n1C	9%	-2%	-8%	-2	1	3%
Cc1ccc2c(c1)COc1c3ccc(C(=O)O)cc3nn1-2	70%	-5%	97%	-4	-8	-46%
COc1cc(CSc2ncn[nH]2)c(OC)cc1CSc1ncn[nH]1	?	5%	13µM*	8	-6	2%
Nn1c(SCC(=O)Nc2ccc3c(c2)OCCO3)nncc1=O	2%	25%	6%	16*	31*	6%
COc1ccc(/C=N/Nc2nc(Nc3ccccc3)nc(N3CCCC3)n2)cc1	?	2%	0%	17	69	.
CCOC(=O)c1sc(=NC(=O)c2ccco2)n(C)c1C	205%	0%	148%	60*	73*	.
Cc1ccc(-c2nsc3c(N4CCN(C(=O)c5ccco5)CC4)ncnc23)cc1	20%	?	-6%	30*	71*	3.5µM*
COc1ccc(C(=O)NC2CCCCCC2)cc1S(=O)(=O)N1CCCC1	-24%	-5%	?	-2	7	.
CCCCN(CC)CCNC(=O)CCC(=O)Nc1ccc2nc(N3CCN(C)CC3)cc(C)c2c1	?	-1%	-13%	-2	29	.
O=C(Nc1cccc(S(=O)(=O)N2CCCCC2)c1)c1ccco1	?	-1%	?	.	.	.
COC(=O)c1cc2c(s1)-c1ccccc1OC2	.	-1%	-3%	28*	64*	-62%
COc1ccc(-c2noc(CCc3ccccc3)n2)cc1	39%	-2%	-14%	23*	88*	-8%
Cc1ccc(CCSc2ccc(C(C)C)cc2)cn1	11%	30%	12µM*	9.2*	30*	-16%
Cc1ccc(C(C)C)c(OCC(=O)N2CCN(c3ncccn3)CC2)c1	?	-2%	-33%	.	.	.
CCOC(=O)c1c(C)[nH]c(C(=O)Nc2ccc(C)c(Cl)c2)c1C	-55%	6%	?	35*	103*	-3%
C=C1CCN(C(C)C(=O)OCc2ccc(C)cc2)S(=O)(=O)c2ccccc21 (configuration not stated)	.	.	.	-1	9	.
O=c1[nH]c(CSc2ccccn2)nc2c1oc1ccccc12	i	-1%	25%	49*	91*	-1%
CCCCC/C=C\C/C=C\CCCCCCCC(=O)O[C@@H](CO)COC(=O)CCCCCCCCCCCCCCCCC	.	.	.	-8	13	.
CN(CC(=O)Nc1ccc(Cl)c(S(=O)(=O)N(C)C)c1)Cc1ccccc1	-6%	5%	?	40*	73*	11%
O=C1c2ccccc2CCC12N=NCC2c1ccc(Br)cc1 (configuration not stated)	.	-24%	2.3µM*	11	-8	-112%
COc1ccc(C(=O)NNC(=O)c2ccc(S(=O)(=O)N3CC(C)OC(C)C3)cc2)cc1 (configuration not stated)	-5%	1%	1.5µM*	-1	29	.
COc1ccccc1OCCNC(=O)c1cc(C2CC2)nc2c1cnn2C(C)C	?	-16%	10µM*	.	.	.
COc1ccc(C2c3cc(OC)c(OC)cc3CCN2C(=O)c2ccccc2Br)cc1OC (configuration not stated)	12µM*	-1%	?	-2	-10	15%
